Laboratory results taken from PubChem BioAssay (NCATS).
Inconclusive results are not listed. Where a call stands in place of a potency, no number is given. Activity calls are given as the source filed them. Calls come from the whole dose curve; as a rule, active = well fitted curve in the direction sought with a large enough effect; inconclusive = small, poorly fitted or top-dose-only effect, or another doubt; inactive = no such curve, though single readings can be large; an effect the other way counts as inactive or inconclusive.

Columns and labels:
[1] = Quantitative High-Throughput drug screen in 47 multiple myeloma cell lines against the NCATS MIPE library collection: JIM3_ECACC cell viability assay (AID 1918963; note: nearly all actives have a fitted effect of over 35% in size; note: potency is the fitted concentration of half-maximal effect)
Outline: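 Steps: seed 500 cells per well; pin-transfer MIPE 4.0 library; incubate 48 h at 37C, 5% CO2, humidified; add CellTiter-Glo, 5 min room temperature; read luminescence.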

[2] = Quantitative High-Throughput drug screen in 47 multiple myeloma cell lines against the NCATS MIPE library collection: H1112_PLB cell viability assay (AID 1918967; note: nearly all actives have a fitted effect of over 30% in size; note: potency is the fitted concentration of half-maximal effect)
Outline: (§1)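 We plated 500 myeloma cells per well, pinned in MIPE 4.0 compounds, and incubated for 48 hours at 37C. ATP was then quantified with CellTiter-Glo, with DMSO and media-only wells defining 100% and 0%.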

[3] = Quantitative High-Throughput drug screen in 47 multiple myeloma cell lines against the NCATS MIPE library collection: Karpas25_ECACC cell viability assay (AID 1918968; note: nearly all actives have a fitted effect of over 35% in size; note: potency is the fitted concentration of half-maximal effect)
Outline: as §1

[4] = Quantitative High-Throughput drug screen in 47 multiple myeloma cell lines against the NCATS MIPE library collection: KMS12BM_JCRB cell viability assay (AID 1918971); note: nearly all actives have a fitted effect of over 35% in size; note: potency is the fitted concentration of half-maximal effect
Outline: (§2)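 Approved and investigational drugs from MIPE 4.0 were added by pin tool to 500 cells per well. After 48 hours at 37C, ATP-based CellTiter-Glo luminescence indicated remaining viability.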

[5] = Quantitative High-Throughput drug screen in 47 multiple myeloma cell lines against the NCATS MIPE library collection: KMS12PE_JCRB cell viability assay (AID 1918972); note: nearly all actives have a fitted effect of over 30% in size; note: potency is the fitted concentration of half-maximal effect; for viability: series mostly up to about 46 µM
Outline: (§3)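 CellTiter-Glo luminescence (ATP) after 48 h compound exposure, 37C/5% CO2; 500 cells/well; MIPE 4.0 approved/investigational drugs pinned in; DMSO = 100%, media only = 0% viability.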

[6] = Quantitative High-Throughput drug screen in 47 multiple myeloma cell lines against the NCATS MIPE library collection: MOLP8_DSMZ cell viability assay (AID 1918977); note: nearly all actives have a fitted effect of over 45% in size; note: potency is the fitted concentration of half-maximal effect
Outline: (§4)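 500 cells/well; MIPE 4.0 drugs pin-transferred; 48 h, 37C, 5% CO2. CellTiter-Glo, 5 min RT, luminescence. Controls: DMSO 100%, media 0%.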

[7] = Quantitative High-Throughput drug screen in 47 multiple myeloma cell lines against the NCATS MIPE library collection: NCIH929_DSMZ cell viability assay (AID 1918978); note: nearly all actives have a fitted effect of over 35% in size; note: potency is the fitted concentration of half-maximal effect
Outline: as §4

[8] = Quantitative High-Throughput drug screen in 47 multiple myeloma cell lines against the NCATS MIPE library collection: OCIMY1_PLB cell viability assay (AID 1918979); note: nearly all actives have a fitted effect of over 35% in size; note: potency is the fitted concentration of half-maximal effect; for viability: series mostly up to about 46 µM
Outline: as §4

[9] = Quantitative High-Throughput drug screen in 47 multiple myeloma cell lines against the NCATS MIPE library collection: MM1S_ATCC cell viability assay (AID 1918980); note: nearly all actives have a fitted effect of over 45% in size; note: potency is the fitted concentration of half-maximal effect
Outline: as §4

[10] = Quantitative High-Throughput drug screen in 47 multiple myeloma cell lines against the NCATS MIPE library collection: MM1R_ATCC cell viability assay (AID 1918981); note: nearly all actives have a fitted effect of over 35% in size; note: potency is the fitted concentration of half-maximal effect
Outline: as §4

[11] = Quantitative High-Throughput drug screen in 47 multiple myeloma cell lines against the NCATS MIPE library collection: LP1_DSMZ cell viability assay (AID 1918982); note: nearly all actives have a fitted effect of over 35% in size; note: potency is the fitted concentration of half-maximal effect
Outline: as §4

[12] = Quantitative High-Throughput drug screen in 47 multiple myeloma cell lines against the NCATS MIPE library collection: KMS20_JCRB cell viability assay (AID 1918973); note: nearly all actives have a fitted effect of over 45% in size; note: potency is the fitted concentration of half-maximal effect
Outline: as §1

[13] = Quantitative High-Throughput drug screen in 47 multiple myeloma cell lines against the NCATS MIPE library collection: INA6_PLB cell viability assay (AID 1918965; note: nearly all actives have a fitted effect of over 55% in size; note: potency is the fitted concentration of half-maximal effect)
Outline: as §3

[14] = Quantitative High-Throughput drug screen in 47 multiple myeloma cell lines against the NCATS MIPE library collection: KMS27_JCRB cell viability assay (AID 1918970); note: nearly all actives have a fitted effect of over 30% in size; note: potency is the fitted concentration of half-maximal effect
Outline: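 CellTiter-Glo luminescence after 48 h drug exposure at 37 °C; 500 cells/well, 1536-well format, pin-tool compound addition; DMSO = 100%, media-only = 0% viability.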

[15] = Quantitative High-Throughput drug screen in 47 multiple myeloma cell lines against the NCATS MIPE library collection: KMS26_JCRB cell viability assay (AID 1918975); note: nearly all actives have a fitted effect of over 45% in size
Outline: as §2

[16] = Quantitative High-Throughput drug screen in 47 multiple myeloma cell lines against the NCATS MIPE library collection: MMM1_PLB cell viability assay (AID 1918976); note: nearly all actives have a fitted effect of over 35% in size; note: potency is the fitted concentration of half-maximal effect
Outline: as §4

**Q.** Which results are given for `NC1CCC(Nc2nc(Nc3ccc(C(=O)N4CCCCC4)cc3)c3ncn(-c4cccc(F)c4)c3n2)CC1` (stereo not drawn)?
**A.** Potency [1]: inactive; Potency [2]: inactive; Potency [3]: inactive; Potency [4]: inactive; Potency [5]: inactive; Potency [6]: inactive; Potency [7]: inactive; Potency [8]: inactive; Potency [9]: inactive; Potency [10]: inactive; Potency [11]: inactive

**Q.** What does the source list for `CN1C[C@H]2c3ccccc3Oc3ccc(Cl)cc3[C@@H]2C1`?
**A.** Potency [1]: inactive; Potency [2]: inactive; Potency [3]: inactive; Potency [4]: inactive; Potency [12]: inactive; Potency [6]: inactive; Potency [7]: inactive; Potency [8]: inactive; Potency [10]: inactive; Potency [11]: inactive

**Q.** With `Clc1cc(Cl)cc(CNc2ncncc2-c2ccc3c(c2)OCO3)c1` as the compound, how does the Potency [1] read?
**A.** 16.6 µM (active)

**Q.** And the Potency [13]?
**A.** 16.6 µM (active)

**Q.** What about the Potency [14] of the same compound?
**A.** 18.7 µM (active)

**Q.** And the Potency [6]?
**A.** inactive

**Q.** For `Cn1cc(C=C2C(=O)Nc3cccnc32)c2ccccc21`, which Potency [1] is on record?
**A.** 16.6 µM (active)

**Q.** And the Potency [2]?
**A.** inactive

**Q.** What about the Potency [3] of the same compound?
**A.** inactive

**Q.** And the Potency [14]?
**A.** inactive

**Q.** And the Potency [4]?
**A.** inactive

**Q.** What about the Potency [15] of the same compound?
**A.** inactive

**Q.** And the Potency [6]?
**A.** inactive

**Q.** What about the Potency [8] of the same compound?
**A.** inactive

**Q.** And the Potency [11]?
**A.** inactive

**Q.** For `CCOC1OC(=O)C[C@H]1NC(=O)[C@@H]1CCCN1C(=O)[C@@H](NC(=O)c1ccc(N)c(Cl)c1)C(C)(C)C` (stereo partly drawn), which Potency [1] is on record?
**A.** inactive

**Q.** And the Potency [13]?
**A.** inactive

**Q.** What about the Potency [2] of the same compound?
**A.** inactive

**Q.** And the Potency [14]?
**A.** 5.26 µM (active)

**Q.** And the Potency [4]?
**A.** inactive

**Q.** What about the Potency [5] of the same compound?
**A.** 11.8 µM (active)

**Q.** What about the Potency [15] of the same compound?
**A.** inactive

**Q.** What about the Potency [6] of the same compound?
**A.** inactive

**Q.** And the Potency [7]?
**A.** inactive

**Q.** What about the Potency [8] of the same compound?
**A.** inactive

**Q.** And the Potency [9]?
**A.** 26.4 µM (active)

**Q.** What about the Potency [10] of the same compound?
**A.** inactive

**Q.** What about the Potency [11] of the same compound?
**A.** inactive

**Q.** What does the source list for `COc1cc(Nc2ncc(F)c(Nc3ccc4c(n3)NC(=O)C(C)(C)O4)n2)cc(OC)c1OC`?
**A.** Potency [1]: 0.935 µM (active); Potency [13]: 1.18 µM (active); Potency [3]: 1.66 µM (active); Potency [14]: 11.8 µM (active); Potency [12]: 1.05 µM (active); Potency [16]: 1.48 µM (active); Potency [6]: 7.43 µM (active); Potency [7]: 1.18 µM (active); Potency [8]: 1.66 µM (active); Potency [9]: inactive; Potency [10]: 6.62 µM (active)

**Q.** Which Potency [1] does the source give for `CO[C@H]1C(=O)[C@]2(C)[C@@H](OC)C[C@H]3OC[C@@]3(OC(C)=O)[C@H]2[C@H](OC(=O)c2ccccc2)[C@]2(O)C[C@H](OC(=O)[C@H](O)[C@@H](NC(=O)OC(C)(C)C)c3ccccc3)C(C)=C1C2(C)C` here?
**A.** inactive

**Q.** What about the Potency [13] of the same compound?
**A.** inactive

**Q.** And the Potency [2]?
**A.** inactive

**Q.** And the Potency [3]?
**A.** inactive

**Q.** And the Potency [4]?
**A.** inactive

**Q.** What about the Potency [5] of the same compound?
**A.** inactive

**Q.** And the Potency [12]?
**A.** inactive

**Q.** And the Potency [7]?
**A.** inactive

**Q.** What about the Potency [10] of the same compound?
**A.** inactive

**Q.** And the Potency [11]?
**A.** inactive

**Q.** Which Potency [1] does the source give for `CO[C@H]1C[C@@H]2CC[C@@H](C)[C@@](O)(O2)C(=O)C(=O)N2CCCC[C@@H]2C(=O)O[C@H]([C@H](C)C[C@@H]2CC[C@H](OC(=O)C(C)(CO)CO)[C@H](OC)C2)CC(=O)[C@H](C)C=C(C)[C@@H](O)[C@@H](OC)C(=O)[C@H](C)C[C@H](C)C=CC=CC=C1C` here?
**A.** 20.9 µM (active)

**Q.** And the Potency [3]?
**A.** 13.2 µM (active)

**Q.** What about the Potency [12] of the same compound?
**A.** 11.8 µM (active)

**Q.** What about the Potency [7] of the same compound?
**A.** 18.7 µM (active)

**Q.** What about the Potency [9] of the same compound?
**A.** inactive

**Q.** Which results are given for `OC[C@H]1O[C@@H](Oc2cc(O)cc(C=Cc3ccc(O)cc3)c2)[C@H](O)[C@@H](O)[C@H]1O`?
**A.** Potency [1]: inactive; Potency [14]: inactive; Potency [4]: inactive; Potency [5]: inactive; Potency [15]: inactive; Potency [6]: inactive; Potency [10]: inactive

**Q.** With `CC=CC[C@@H](C)C(=O)[C@H]1C(=O)N[C@@H](C(C)C)C(=O)N(C)CC(=O)N(C)[C@@H](CC(C)C)C(=O)N[C@@H](C(C)C)C(=O)N(C)[C@@H](CC(C)C)C(=O)N[C@@H](C)C(=O)N[C@H](C)C(=O)N(C)[C@@H](CC(C)C)C(=O)N(C)[C@@H](CC(C)C)C(=O)N(C)[C@@H](C(C)C)C(=O)N1C` as the compound, how does the Potency [1] read?
**A.** 23.5 µM (active)

**Q.** What about the Potency [4] of the same compound?
**A.** 23.5 µM (active)

**Q.** And the Potency [5]?
**A.** inactive

**Q.** What about the Potency [12] of the same compound?
**A.** 1.32 µM (active)

**Q.** What about the Potency [16] of the same compound?
**A.** 5.26 µM (active)

**Q.** And the Potency [8]?
**A.** inactive

**Q.** And the Potency [9]?
**A.** 16.6 µM (active)

**Q.** Which Potency [1] does the source give for `CCC(=O)NC[C@H](Cc1ccc(OCCc2nc(-c3ccccc3)oc2C)cc1)NC(C)=CC(=O)c1ccc(C(F)(F)F)cc1` here?
**A.** inactive

**Q.** And the Potency [2]?
**A.** inactive

**Q.** And the Potency [3]?
**A.** inactive

**Q.** What about the Potency [4] of the same compound?
**A.** 26.4 µM (active)

**Q.** What about the Potency [5] of the same compound?
**A.** 7.43 µM (active)

**Q.** And the Potency [12]?
**A.** inactive

**Q.** What about the Potency [6] of the same compound?
**A.** 23.5 µM (active)

**Q.** And the Potency [7]?
**A.** inactive

**Q.** And the Potency [9]?
**A.** 1.87 µM (active)

**Q.** What about the Potency [11] of the same compound?
**A.** 18.7 µM (active)

**Q.** Which results are given for `CC1(C)CCC2=C(O1)c1ccccc1C(=O)C2=O`?
**A.** Potency [1]: 18.7 µM (active); Potency [13]: 20.9 µM (active); Potency [3]: 5.9 µM (active); Potency [4]: 20.9 µM (active); Potency [5]: 5.9 µM (active); Potency [12]: 18.7 µM (active); Potency [16]: 2.64 µM (active); Potency [6]: 20.9 µM (active); Potency [9]: 26.4 µM (active); Potency [10]: 23.5 µM (active); Potency [11]: 20.9 µM (active)

**Q.** With `O=C(CCc1ccc(O)cc1)c1c(O)cc(O)cc1O[C@@H]1O[C@H](CO)[C@H](O)[C@H](O)[C@H]1O` as the compound, how does the Potency [1] read?
**A.** inactive

**Q.** What about the Potency [2] of the same compound?
**A.** inactive

**Q.** And the Potency [14]?
**A.** inactive

**Q.** And the Potency [4]?
**A.** inactive

**Q.** And the Potency [5]?
**A.** inactive

**Q.** What about the Potency [12] of the same compound?
**A.** inactive

**Q.** What about the Potency [7] of the same compound?
**A.** inactive

**Q.** And the Potency [8]?
**A.** inactive

**Q.** And the Potency [10]?
**A.** inactive

**Q.** What about the Potency [11] of the same compound?
**A.** inactive

**Q.** With `CCN(CC)CCOc1ccc(C(=C(Cl)c2ccccc2)c2ccccc2)cc1` as the compound, how does the Potency [1] read?
**A.** inactive

**Q.** What about the Potency [13] of the same compound?
**A.** inactive

**Q.** And the Potency [3]?
**A.** inactive

**Q.** And the Potency [4]?
**A.** inactive

**Q.** And the Potency [16]?
**A.** inactive

**Q.** What about the Potency [6] of the same compound?
**A.** inactive

**Q.** What about the Potency [8] of the same compound?
**A.** inactive

**Q.** What about the Potency [10] of the same compound?
**A.** inactive

**Q.** And the Potency [11]?
**A.** inactive

**Q.** With `CCNc1cc(NC2CCC(O)CC2)nc(Nc2ccc3c(ccn3Cc3ccccc3)c2)n1` (stereo not drawn) as the compound, how does the Potency [1] read?
**A.** 20.9 µM (active)

**Q.** What about the Potency [13] of the same compound?
**A.** 16.6 µM (active)

**Q.** And the Potency [2]?
**A.** 18.7 µM (active)

**Q.** What about the Potency [3] of the same compound?
**A.** 18.7 µM (active)

**Q.** And the Potency [12]?
**A.** 37.2 µM (active)

**Q.** And the Potency [11]?
**A.** 20.9 µM (active)
